This is an account of results in PubChem BioAssay (NCI).

The panel holds about 83,000 compounds, 20% with a hit somewhere; the sample as a whole holds those more often.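 Activity criterion: percent growth below 10, measured after cells in 96-well plates were exposed to a single compound concentration for 48 hours.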 Values without a mark were called inactive. Active and inactive are the calls of the source.

Test systems include SK-MEL-2 melanoma; SN12C renal; UO-31 renal; TK-10 renal; ACHN renal; CAKI-1 renal; CCRF-CEM leukemia; MOLT-4 leukemia; SR leukemia; RPMI-8226 leukemia; OVCAR-8 ovarian; OVCAR-5 ovarian; OVCAR-4 ovarian; SK-OV-3 ovarian; IGROV1 ovarian; OVCAR-3 ovarian; HS 578T breast; NCI/ADR-RES ovarian.
What all share (test): NCI-60 one-dose screen, 48 h (100 = growth as untreated, 0 = no growth, -100 = all killed)
Details in all cases: 10 µM unless noted

For `COc1cc(OC)c(C(=O)/C=C/c2cccc(C(F)(F)F)c2)c(OC)c1`, the growth is -16.1% (active) in the assay with SK-MEL-2 melanoma; 19.2% in the assay with SN12C renal; 26.9% in the assay with UO-31 renal; 15.1% with TK-10 renal; 3.47% (active) in the assay on ACHN renal; 33.8% in the assay with CAKI-1 renal. The growth with CCRF-CEM leukemia was 4.41% (active); in the assay with MOLT-4 leukemia, 1.4% (active); in the assay on SR leukemia it was 6.07% (active); with RPMI-8226 leukemia it was 1.61% (active); in the assay on OVCAR-8 ovarian, 14.1%; in the assay on OVCAR-5 ovarian it was 42.4%. Moreover, the growth with OVCAR-4 ovarian was 31.4%; in the assay with SK-OV-3 ovarian it was 42.1%; in the assay with IGROV1 ovarian it was 11.8%; with OVCAR-3 ovarian, 17.5%; in the assay with HS 578T breast it was 15.4%; in the assay on NCI/ADR-RES ovarian it was 17.1%.

Turning to `N#Cc1ccc(NC(=O)c2ccc3cccnc3c2O)cc1`, the growth with SK-MEL-2 melanoma was 41.3%; in the assay on SN12C renal, 33.7%; in the assay with UO-31 renal, 18.4%; in the assay on TK-10 renal it was 34%; in the assay with ACHN renal, 14.7%; in the assay with CAKI-1 renal it was -12.5% (active). Besides, the growth is 23.8% with CCRF-CEM leukemia; 12.7% in the assay with MOLT-4 leukemia; 25.6% in the assay on SR leukemia; 23.4% with RPMI-8226 leukemia; 16% with OVCAR-8 ovarian; 60.6% in the assay with OVCAR-5 ovarian. Moreover, the growth in the assay on OVCAR-4 ovarian is 16.5%; in the assay with SK-OV-3 ovarian, 19.8%; in the assay on IGROV1 ovarian, 21.3%; in the assay on OVCAR-3 ovarian, 26%; in the assay on HS 578T breast, 53.8%; with NCI/ADR-RES ovarian it was 8.81% (active).

Regarding `CC(=O)n1cc([C@H]2CC[C@H](c3cn(C(C)=O)c4ccccc34)c3c2[nH]c2ccccc32)c2ccccc21`, the growth is 79.6% in the assay with SK-MEL-2 melanoma; 84.7% with SN12C renal; 55.3% with UO-31 renal; 92.8% in the assay on TK-10 renal; 77.9% in the assay on ACHN renal; 57% with CAKI-1 renal. For the same compound, the growth is 64.9% with CCRF-CEM leukemia; 57.6% in the assay on MOLT-4 leukemia; 93.9% in the assay with SR leukemia; 50.8% in the assay with RPMI-8226 leukemia; 89.5% in the assay on OVCAR-8 ovarian; 102% with OVCAR-5 ovarian. The growth in the assay with OVCAR-4 ovarian is 77.7%; in the assay on SK-OV-3 ovarian, 80.4%; in the assay with IGROV1 ovarian it was 58.3%; in the assay on OVCAR-3 ovarian it was 76.3%; in the assay on HS 578T breast, 106%; in the assay on NCI/ADR-RES ovarian, 80.7%.

As for `COc1ccc(-c2nc3sccn3c2-c2ccnc(NCCCNS(=O)(=O)c3ccc(F)cc3)n2)cc1`, the growth in the assay with SK-MEL-2 melanoma is -0.52% (active); in the assay on SN12C renal it was 14.3%; with UO-31 renal, 4.56% (active); in the assay on TK-10 renal, 52.9%; in the assay on ACHN renal, 2.12% (active); with CAKI-1 renal, 21.8%. The growth in the assay on CCRF-CEM leukemia is 9.5% (active); in the assay with MOLT-4 leukemia, 6.65% (active); with SR leukemia, 14.8%; in the assay on RPMI-8226 leukemia, 5.74% (active); with OVCAR-8 ovarian, 6.98% (active); in the assay with OVCAR-5 ovarian, 77%. The growth was 17.1% in the assay with OVCAR-4 ovarian; 39.5% with SK-OV-3 ovarian; 16.3% in the assay with IGROV1 ovarian; 20.9% in the assay on OVCAR-3 ovarian; 32.5% in the assay with HS 578T breast; -5.58% (active) in the assay with NCI/ADR-RES ovarian.

In the case of `O=C(CCl)NCCNc1nccc(Nc2ccc(S(=O)(=O)Nc3ccccn3)cc2)n1`, the growth with SK-MEL-2 melanoma was 32.8%; in the assay on SN12C renal, 13.5%; with UO-31 renal, 47.4%; in the assay on TK-10 renal, 50%; in the assay on ACHN renal it was 25.6%; with CAKI-1 renal, 10.3%. Besides, the growth was 12.3% in the assay on CCRF-CEM leukemia; 23.8% in the assay with MOLT-4 leukemia; 19.4% in the assay on SR leukemia; 14.8% in the assay with RPMI-8226 leukemia; 32.7% with OVCAR-8 ovarian; 15.7% with OVCAR-5 ovarian. For the same compound, the growth in the assay with OVCAR-4 ovarian is 29.4%; with SK-OV-3 ovarian, 61.9%; in the assay on IGROV1 ovarian, 8.94% (active); in the assay on OVCAR-3 ovarian, -6.7% (active); in the assay on HS 578T breast it was 73.1%; in the assay with NCI/ADR-RES ovarian it was 46.5%.

As for `CCOC(=O)CC(C#N)(CC(=O)OCC)C(=O)OCC`, the growth in the assay with SK-MEL-2 melanoma was 106%; in the assay on SN12C renal, 95.1%; in the assay with UO-31 renal, 96.1%; in the assay on TK-10 renal, 139%; in the assay with ACHN renal, 107%; in the assay with CAKI-1 renal, 99.5%. Moreover, the growth in the assay on CCRF-CEM leukemia was 102%; in the assay with MOLT-4 leukemia it was 109%; in the assay on SR leukemia, 100%; in the assay with RPMI-8226 leukemia, 96.1%; with OVCAR-8 ovarian it was 88.8%; in the assay on OVCAR-5 ovarian, 99.9%. Further, the growth with OVCAR-4 ovarian is 104%; in the assay on SK-OV-3 ovarian, 117%; in the assay on IGROV1 ovarian it was 118%; with OVCAR-3 ovarian, 112%; with HS 578T breast, 117%; in the assay with NCI/ADR-RES ovarian, 106%.

Regarding `COc1cc(OC)c(C(=O)/C=C/c2cccc(C#N)c2)c(OC)c1`, the growth was -34.8% (active) in the assay on SK-MEL-2 melanoma; 15.6% in the assay with SN12C renal; 12.4% with UO-31 renal; 24.8% in the assay on TK-10 renal; -33.9% (active) in the assay on ACHN renal; 15.9% in the assay with CAKI-1 renal. Besides, the growth with CCRF-CEM leukemia was 2.65% (active); with MOLT-4 leukemia, 11.7%; in the assay on SR leukemia it was 3.17% (active); in the assay with RPMI-8226 leukemia it was 1.52% (active); in the assay with OVCAR-8 ovarian, 7.46% (active); in the assay with OVCAR-5 ovarian, 40.1%. In addition, the growth in the assay with OVCAR-4 ovarian was 18.1%; in the assay on SK-OV-3 ovarian it was 0.849% (active); with IGROV1 ovarian, 9.48% (active); in the assay with OVCAR-3 ovarian it was 9.13% (active); with HS 578T breast, 17.6%; in the assay with NCI/ADR-RES ovarian, 14.8%.

On to `O=S(=O)(NCCCNc1nccc(-c2c(-c3ccccc3)nc3sccn23)n1)c1ccc(F)cc1`, for which the growth in the assay with SK-MEL-2 melanoma was 53.8%; in the assay with SN12C renal it was 44.1%; in the assay with UO-31 renal, 24.9%; in the assay with TK-10 renal it was 72.7%; with ACHN renal, 26.6%; in the assay with CAKI-1 renal, 33.1%. The growth in the assay on CCRF-CEM leukemia is 31.2%; in the assay with MOLT-4 leukemia, 38.4%; in the assay on SR leukemia it was 34.6%; with RPMI-8226 leukemia, 38.8%; in the assay on OVCAR-8 ovarian, 26.2%; with OVCAR-5 ovarian, 111%. Besides, the growth is 36.2% with OVCAR-4 ovarian; 59.1% with SK-OV-3 ovarian; 32.9% with IGROV1 ovarian; 49.6% with OVCAR-3 ovarian; 72% in the assay on HS 578T breast; 22.4% with NCI/ADR-RES ovarian.

For `COc1ccc(C(=O)c2cc(OC)c(OC)c(OC)c2)cc1/C=C/C(=O)c1ccc(O)cc1`, the growth was 14.8% in the assay on SK-MEL-2 melanoma; 17.7% in the assay on SN12C renal; 36.4% with UO-31 renal; 75.1% with TK-10 renal; -62.8% (active) in the assay on ACHN renal; 24.8% with CAKI-1 renal. The growth was 10.7% in the assay with CCRF-CEM leukemia; 15.5% in the assay with MOLT-4 leukemia; 10.6% with SR leukemia; 9.18% (active) with RPMI-8226 leukemia; 22.3% in the assay with OVCAR-8 ovarian; 69.5% in the assay on OVCAR-5 ovarian. The growth in the assay on OVCAR-4 ovarian was 43.6%; in the assay with SK-OV-3 ovarian it was 18.5%; with IGROV1 ovarian it was 45.9%; with OVCAR-3 ovarian, -10.5% (active); in the assay on HS 578T breast, 43.4%; with NCI/ADR-RES ovarian, 16.2%.
